From PubChem BioAssay AID624330 (Southern Research Specialized Biocontainment Screening …, 2012)
The campaign covered roughly 340,000 compounds. About 2,100 (0.62%) were called active.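 How the source made its calls: active means first-screen hits whose inhibition reached a set limit at any dose in the follow-up dose series; inconclusive means inhibition above the set first-screen limit but never retested; inactive means the rest.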 Not all results are given here. Results with a measured potency or affinity are listed apart.

Each compound was assayed against Rac GTPase-activating protein 1 (Homo sapiens) (UniProt Q9H0H5) (assay: MgcRacGAP GTPase-activating activity inhibitors, confirmation, biochemical, ADP Hunter fluorescence, primary and confirmatory (AID 624330;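 further: fluorescence reports GDP produced by GAP-driven GTP hydrolysis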)). Settings: MgcRacGAP-stimulated Rac1 GTP hydrolysis, at 30 µM, stronger effect = higher value, GST-tagged Rac1 F28L mutant substrate.
Sequence of Rac GTPase-activating protein 1 (Homo sapiens) (Q9H0H5 whole entry, looked up): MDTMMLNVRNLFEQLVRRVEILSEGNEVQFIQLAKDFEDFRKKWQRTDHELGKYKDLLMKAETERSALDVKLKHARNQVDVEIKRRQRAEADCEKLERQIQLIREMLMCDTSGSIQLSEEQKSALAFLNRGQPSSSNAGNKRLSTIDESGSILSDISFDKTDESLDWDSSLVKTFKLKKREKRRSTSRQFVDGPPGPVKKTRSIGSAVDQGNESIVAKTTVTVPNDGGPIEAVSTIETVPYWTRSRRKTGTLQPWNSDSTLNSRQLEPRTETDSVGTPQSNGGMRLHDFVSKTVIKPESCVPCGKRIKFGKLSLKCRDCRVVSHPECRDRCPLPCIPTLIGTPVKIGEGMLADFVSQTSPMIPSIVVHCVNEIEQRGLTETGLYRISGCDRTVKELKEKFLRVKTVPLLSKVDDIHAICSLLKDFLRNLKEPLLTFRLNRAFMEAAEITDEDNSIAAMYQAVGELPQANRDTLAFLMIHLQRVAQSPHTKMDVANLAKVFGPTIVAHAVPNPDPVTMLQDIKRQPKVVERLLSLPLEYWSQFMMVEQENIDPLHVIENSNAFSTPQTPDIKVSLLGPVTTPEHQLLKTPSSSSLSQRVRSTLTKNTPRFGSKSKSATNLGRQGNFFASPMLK

inhibition, inactive:
CC(=O)c1cccc(NC(=O)Nc2c(C)nn(C)c2C)c1 6.89%, Cc1ccc(-c2nc(N)sc2-c2ccccc2)cc1C 8.82%, Nc1nc(-c2ccccc2)c(-c2ccccc2)s1 10.3%, O=S(=O)(NCCCN1CCOCC1)c1ccc(Cl)s1 1.35%, COc1ccc(NC(=O)c2ccc(C(=O)c3ccccc3)o2)cc1 1.49%, COc1ccc(N/C(C)=C/C(=O)c2ccccc2)cc1 10.4%, C/C(=C\C(=O)c1ccccc1)Nc1ccc(Cl)c(Br)c1 6.98%, CC(=O)Nc1ccc(N/C(C)=C/C(=O)c2cccnc2)cc1 -2.43%, O=C(Nc1ccccc1O)c1ccc(C(=O)c2ccccc2)o1 3.33%, C/C(=C\C(=O)c1cccnc1)Nc1ccc(C(=O)O)cc1 -0.69%, CCN(CC(=O)NCc1ccc(Cl)cc1)C(=O)Cc1ccc(OC)cc1 5.69%, Cc1cc(C(=O)Nc2ccccc2[N+](=O)[O-])cs1 0.21%, CCOc1ccc(NC(=O)CN(C)C(=O)c2ccc(N3CCCCCC3)c([N+](=O)[O-])c2)cc1OCC 3.24%, Cc1cc(NCCO)c2cc(O)ccc2n1 15%, CCOC(=O)c1cnc2ccc(Cl)cc2c1NCCN(C)C 14.5%, CCN(CC)CCCNC(=O)c1cc(-c2ccc(O)cc2)on1 25.9%, CN(C)CCNc1ccc(-c2nn(C)c(=O)c3ccccc23)cc1[N+](=O)[O-] 3.29%, CCOC(=O)c1ccc2ncc(C(=O)OCC)c(NCCN(C)C)c2c1 -0.66%, CCN(CC)CCCNc1ncnc2ccccc12 8.44%, COC(=O)c1ccccc1NC(=O)c1sc(Cl)nc1C 6.47%, O=C1C=CC(=O)C(CNc2ccc(C(=O)OCc3ccccc3)cc2)=C1 19.7%, Fc1ccc(-c2nnc(N3CCOCC3)c3ccccc23)cc1F 10.8%, COC(=O)C(Cc1ccccc1)NC(=O)CNS(=O)(=O)c1ccc(Br)cc1 (stereo unspecified) -0.24%, Cc1cc(OCCCCOc2ccc(S(N)(=O)=O)c(C)c2)ccc1S(N)(=O)=O 6.93%, CCOc1ccc2c(c1)C(=O)c1cc(OCC(=O)O)ccc1-2 13.8%, CCCCOc1cccc(C(=O)O)c1 4%, CC[N+](CC)(CC)CCOc1ccc(/C=C/c2ccccc2)cc1 9.54%, O=C(c1ccc(Cl)c(S(=O)(=O)N2CCCCCC2)c1)N1CCCC(C(F)(F)F)C1 (stereo unspecified) 1.91%, COc1cccc(C(=O)NC2CCCc3ccccc32)c1 (stereo unspecified) 11.4%, Cn1c(O)c(/C=C2\C=Nc3ccccc32)sc1=Nc1ccc(C(=O)O)cc1 7.27%, CSc1nsc2nc(=O)c(/C=C3\C=Nc4ccccc43)c(N)n12 1.86%, O=c1[nH]c(=S)[nH]c(O)c1/C=C1\C=Nc2ccccc21 -1.08%, Oc1nc(Nc2ccc(F)cc2)sc1/C=C1\C=Nc2ccccc21 10.4%, CC(=O)c1ccc(-n2c(CCC(=O)O)ccc2-c2ccc(Br)cc2)cc1 11.4%, CCCN(CC(=O)Nc1cccc(Br)c1)CC(=O)Nc1ccc(F)c(F)c1F 8.26%, CCc1ccccc1S(=O)(=O)Cc1ccc(C(=O)NCc2cccs2)o1 1.89%, O=C(CN(CC1CCCO1)C(=O)Cn1nnc(-c2ccc(F)cc2)n1)NC1CCCCC1 (stereo unspecified) 3.03%, Cc1cccc(C(C)Nc2ccc([N+](=O)[O-])cn2)c1 (stereo unspecified) 1.95%, COC(=O)c1ccc(/C=C/C(=O)c2ccc(OC)cc2)cc1 4.33%, COc1ccc(/C=C/C(=O)c2ccc(O)cc2)cc1 4.28%, CCn1cc(C(=O)N2CCN(c3ccc(OC)cc3)CC2)c2cc(OC)c(OC)cc2c1=O 18.7%, CC(C)c1nnc(NC(=O)c2cccc(-n3cnnn3)c2)s1 10.5%, Cc1ccc(C2=NN=C(NC(=O)CSc3nnc4c5ccccc5n(C)c4n3)SC2)cc1 28.8%, Cc1cc(C)nc(SCC(=O)NC2=NN=C(c3ccc(Br)cc3)CS2)n1 27.2%, COc1ccc2nc(/C(C#N)=C\c3ccc(Oc4ccc([N+](=O)[O-])cn4)cc3)[nH]c2c1 5.92%, Cc1cccc(N2C(=O)Cc3ccccc3C2=O)c1 8.26%, Cc1ccc(C(c2nnnn2C2CCCC2)N2CCN(c3nc4ccccc4s3)CC2)cc1 (stereo unspecified) 4.8%, Cc1ccc(OCC(=O)N/N=C\c2cccn2C)c([N+](=O)[O-])c1 1.92%, COc1ccc2nc3cc(Cl)ccc3c(Nc3cc(C(C)C)c(O)cc3C)c2c1 7.74%, COc1ccc(N2CCN(Cc3nc4cc(Cl)ccc4c(=O)[nH]3)CC2)cc1 15.2%, CCOc1ccc(N2C(=O)CC(Cc3cc(C)cc(C)c3)C2=O)cc1 (stereo unspecified) 7.28%, Cc1ccc(N=C(N)N=C(N)N)cc1 16.3%, Cc1ccc(N=Nc2ccc(O)cc2)c(Br)c1 14.6%, CC(=O)C1C(c2cccc(F)c2)c2c(n[nH]c2C)CC1(C)O (stereo unspecified) 9.67%, CCC(=O)N1N=C(c2cccc(NS(C)(=O)=O)c2)CC1c1cccs1 (stereo unspecified) 11.9%, COc1cc(NCc2ccccc2)c2ncn(Cc3ccccc3)c2c1 6.64%, CCn1cc(C(=O)Nc2ccc(NC(=O)c3ccco3)cc2)c(=O)c2ccc(C)nc21 0.62%, Cc1cc(C(=O)CN2C(=O)NC3(CCCCC3)C2=O)c(C)n1Cc1ccc2c(c1)OCO2 0.78%, O=c1c(N=Nc2ccccc2)c[nH]n1-c1ccccc1 -5.5%, COc1c[nH]n(-c2ccccc2)c(=O)c1=O 5.24%, Nc1c(-c2ccccc2)cnn1-c1cccc([N+](=O)[O-])c1 5.5%, S=c1[nH]cc(-c2ccccc2)n1-c1cccc(Cl)c1 6.88%, Cc1[nH]n(-c2cccc([N+](=O)[O-])c2)c(=O)c1-c1ccccc1 8.04%, Nc1c(-c2cccc(Cl)c2)cnn1-c1ccccc1 20.3%, COC(=O)c1ccsc1NC(=O)c1ccco1 6.38%, COc1cc(C(=O)COC(=O)c2ccncc2)cc(OC)c1OC 4.46%, Cc1cc(C(=O)C(=O)N(C)C)c(C)n1-c1ccc(Cl)c(Cl)c1 14.3%, CC1CN(C(=O)c2ccc(NS(=O)(=O)c3cccc(Cl)c3)cc2)CC(C)O1 (stereo unspecified) 5.38%, NS(=O)(=O)c1ccc(N=Cc2c(O)n(-c3nccs3)c(=O)c3ccccc23)cc1 1.11%, Cc1ccc(NC(=O)N/C=C/c2ccco2)c(C)c1 7.78%, CNC(=S)N1CCc2sccc2C1C (stereo unspecified) 9.43%, N#Cc1c2ccc(OCC(=O)NCc3ccco3)cc2n2ccccc12 8.65%, CCOC(=O)Cc1csc(NC(=O)/C=C/c2ccco2)n1 7.86%, CN(C)c1nc2ccccc2c(N)c1-c1ccccc1 31%, Nc1c2ccccc2nc2ccccc12 12.6%, CC1(C)CC(NC(=O)C2CCC(=O)N(Cc3ccccc3F)C2)CC(C)(C)C1 (stereo unspecified) 6.51%, Cc1cc(C)c(S(N)(=O)=O)c(C)c1-n1cnnn1 1.87%, Cc1cc(C)c(S(=O)(=O)NC(C)C)c(C)c1-n1cnnn1 4.49%, COc1ccc(-c2nn(-c3ccccc3)cc2/C=N/NC(=S)NC(C)C)cc1OC 7.12%, CCOC(=O)C1CCN(C(=O)c2cc(S(=O)(=O)N3CCCCC3)ccc2C)CC1 -9.49%, CC(C)c1nc(SCC(=O)Nc2ccc(N3CCOCC3)cc2)c2ccccc2n1 9.39%, CN(C)c1ccc(NC(=O)CSc2nc(C3CC3)nc3ccccc23)cc1 -1.11%, COCCn1c(SCC(=O)c2ccc3c(c2)OCCO3)nnc1-c1ccco1 8.82%, O=C1NC(=O)N(c2ccccc2)C1=O 10%, O=C(O)COc1ccccc1/C=N/NC(=O)Cc1ccccc1 9.01%, CC(C)Cc1nc2sc3c(c2c(=O)n1N)CC(C)(C)OC3 -0.31%, Oc1ccc(C[C@H]2CNC(=S)N2CC2CCCN2C[C@H](Cc2ccc(O)cc2)N2C[C@H](Cc3ccccc3)N(CCc3ccccc3)C2=S)cc1 (stereo partly specified) 10.5%, Cc1cc2c(cc1S(=O)(=O)N1CC(C)CC(C)C1)OCC(=O)N2 (stereo unspecified) 1.63%, Cc1c(NC(=O)C(C)OC(=O)/C=C/c2ccccc2)c(=O)n(-c2ccccc2)n1C (stereo unspecified) 2.8%, COc1cccc(/C=C/C(=O)OC(C)C(=O)Nc2c(C)n(C)n(-c3ccccc3)c2=O)c1 (stereo unspecified) 1.46%, COc1cc(/C=C/C(=O)OCC(=O)Nc2c(C)n(C)n(-c3ccccc3)c2=O)ccc1OCC#N 3.82%, COc1cc(/C=C/C(=O)OCC(=O)Nc2c(C)n(C)n(-c3ccccc3)c2=O)cc(OC)c1OC -6.63%, CCCCCCn1c(CN2CCN(C)CC2)nc2c1c(=O)n(C)c(=O)n2C 0.38%, CCOC(=O)Cc1csc(NC(=O)CSc2nc(N)c3c(C)c(C)sc3n2)n1 -6.82%, O=C(CSc1nc2ccccc2o1)NCC1CCCO1 (stereo unspecified) 5.06%, CCC(c1nnnn1Cc1ccc(OC)cc1)N1CCN(c2ccc(OC)cc2)CC1 (stereo unspecified) 24.3%
